CCT modulator – changes cytosolic chaperonin activity. purified chaperonin ATPase assay, HTRF ADP detection, 30 min. activity change, % (test concentration not listed), hits read low. 360,000 compounds, 0.3% hits. AID 651819; in the data active means activity change below about -30%; further: on the % scale 0 is the no-effect control and ±100 the full control effect
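Nucleotide hydrolysis assay: TRiC at 20–40 nM final (set by batch activity) with 10 uM ATP, 30 min at 37 °C, in presence of 76 uM compound. Detection by competitive ADP HTRF, 30 min ambient.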
TCR act – activators of T cell receptors; primary human leukocytes, anti-CD3, IL-2 HTRF, 48 h; Potency, µM (series often up to 9.22 µM), for inactives: at the highest dose activation of IL-2 secretion, actives largely listed as activators; 330,000 tested, under 10 active; AID 504894; further: % of control where 0% means no effect
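Compounds are tested in HTS on primary human leukocytes co-incubated with a-CD3 beads for 48 hr. IL-2 output is measured by time-resolved FRET.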
A-T KAP1 phos – potential ataxia-telangiectasia treatment. Potency, µM (titrated, usually from 57.5 µM), inactives show at the top dose activation, actives largely listed as activators. 320,000 compounds, 0.19% hits. F2112 A-T fibroblasts, KAP-1 phosphorylation AlphaLISA; neocarzinostatin DNA damage 30 min before lysis; further: potency means the concentration at half of the fitted maximal effect; % of control where 0% means no effect; nearly all actives have a fitted effect of over 45% in size
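hTERT-immortalized A-T patient fibroblasts (F2112), 500 cells/well in OPTI-MEM, 1% FBS, got compounds for 60 min, then NCS for 30 min at 37C. Lysates were then assayed for phospho-KAP-1 by AlphaLISA (anti-pKAP1 donor, anti-KAP1 acceptor beads), 6 hr at 25C.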
Nrf2 activator – activates Nrf2 signaling; AREc32 ARE-luciferase reporter (MCF7-derived line), luminescence, 24 h; Potency, µM (series often up to 46.1 µM), for inactives: top-dose activation, usual class: activators; 410,000 compounds, 0.31% hits; AID 624171; further: potency means the concentration at half of the fitted maximal effect; % of control where 0% means no effect; nearly all actives have a fitted effect of over 65% in size
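Luciferase luminescence (Steady-Glo, 30 min at room temperature) served as the read-out of ARE activation in AREc32 cells treated with compounds for 24 hr at 37 deg C.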
Nrf2 inh – Nrf2 pathway inhibition. A549 ARE-Fluc reporter, luciferase luminescence, 18-24 h. Potency, µM (series often up to 46 µM), without a hit: top-dose activity change, negative = inhibition, usual class: inhibitors. 360,000 compounds, 2.1% hits. AID 504444; further: potency means the concentration at half of the fitted maximal effect; on the % scale 0 is the no-effect control and ±100 the full control effect; nearly all actives have a fitted effect of over 60% in size
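Nrf2 activity is the BugLite luminescence, read 15 min after reagent at room temperature, following CellTiter-Fluor cytotoxicity readout (30 min, 37C). Compound titrations were applied for 18-24 h to 5000 A549 ARE_Fluc cells/well in 5% FBS OPTI-MEM.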
A549 tox – A549 cytotoxicity, counter-screen for Nrf2 inhibitors; A549 ARE-Fluc cells, CellTiter-Fluor viability, 18-24 h; Potency, µM (series often up to 46 µM), for the others: top-dose activity change, negative = cytotoxicity, hits mostly inhibitors; 390,000 compounds, 0.16% hits; further: potency means the concentration at half of the fitted maximal effect; on the % scale 0 is the no-effect control and ±100 the full control effect
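A549 ARE-Fluc cells in 5% FBS OPTI-MEM, 5000 cells/well, rested 2 h then exposed to compounds in concentration-response for 18-24 h at 37 °C. Viability by CellTiter-Fluor fluorescence (Ex 405/Em 525) after 30 min; luciferase luminescence (BugLite, 15 min, RT) read afterwards.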
Starred values were filed as active, the others as inactive; [ ] = remark or other dose. Compounds with a hit are over-represented: about 2.6% of the library has one in this group of screens. Unless noted, the call rests on the fitted dose curve; in most records, active means well fitted curve in the direction sought with a large enough effect; inconclusive means small, poorly fitted or top-dose-only effect, or another doubt; inactive means no such curve, though single readings can be large; an effect the other way counts as inactive or inconclusive.

What do the screens show for `CSc1cccc(NC(=O)CC(c2ccc(F)cc2)N2Cc3ccccc3C2=O)c1` (stereo not given)?
Nrf2 activator: -0.4%; Nrf2 inh: -29.1%; A549 tox: -4.6%

What do the screens show for `Cc1ccc(C(C)C)c(OCCN2CCc3ccccc3C2)c1`?
CCT modulator: 0.2; TCR act: -2.9%; A-T KAP1 phos: 35.5µM*; Nrf2 activator: 2.0%; Nrf2 inh: -9.5%; A549 tox: 0.3%

What do the screens show for `Cc1cc(OCC(=O)OCC(=O)NCc2cccs2)ccc1Cl`?
CCT modulator: -32.9*; TCR act: 0.4%; A-T KAP1 phos: 35.8%; Nrf2 activator: 0.4%; Nrf2 inh: 16.7%; A549 tox: -3.0%

What do the screens show for `COC(=O)c1ccc2nc(-c3ccco3)c(Cc3cccc(F)c3)n2c1`?
CCT modulator: 0.8; Nrf2 activator: 11.2µM*

Results for CCOc1ccc2[nH]c3c(NCCO)ncnc3c2c1 ?
CCT modulator: 0.4; TCR act: -9.0%; A-T KAP1 phos: 0.4%; Nrf2 activator: 0.1%; Nrf2 inh: 9.9%; A549 tox: 0.7%

What do the screens show for `CCCN1CNc2c(c(=O)[nH]c(=S)n2CCCc2ccccc2)C1`?
Nrf2 inh: -7.8%; A549 tox: 5.1%

Results for Cc1ccc(C2C(/C=C3/SC(=S)NC3=O)=C(c3cccs3)Oc3ccccc32)cc1 (stereo not given) ?
CCT modulator: -5.1; TCR act: 0.0%; Nrf2 activator: 12.4%; Nrf2 inh: 13µM*; A549 tox: 10.3µM*

What do the screens show for `COC1=C(Nc2ccc(OC)cc2)C(=O)c2ccccc2C1=O`?
CCT modulator: -0.3; TCR act: 3.6%[46.1 µM]; A-T KAP1 phos: -9.2%; Nrf2 activator: -0.6%; Nrf2 inh: 12.0%; A549 tox: 4.6%

How did O=c1cc(-c2ccccc2Cl)oc2c([N+](=O)[O-])c(O)cc(O)c12 do in these assays?
CCT modulator: -2.5; TCR act: 0.5%; A-T KAP1 phos: 0.7%; Nrf2 activator: -2.8%; Nrf2 inh: 13µM*; A549 tox: inconclusive

How did CC1(c2ccccc2)CC(C)(C)N2C(=O)C3(C(C#N)=C(N)Oc4cc(O)ccc43)c3cccc1c32 (stereo not given) do in these assays?
CCT modulator: 0.3; A-T KAP1 phos: 0.6%; Nrf2 activator: 0.0%; Nrf2 inh: 20.6µM*; A549 tox: inconclusive

How did O=C(CCc1ccc(O)cc1)c1c(O)cc(O)cc1O do in these assays?
CCT modulator: 0.2; TCR act: 4.8%; A-T KAP1 phos: 28.2µM*; Nrf2 activator: 13.2%; Nrf2 inh: 22.3%; A549 tox: -3.7%

How did CCC(=O)N1CCc2cc(S(=O)(=O)CCC(=O)NCc3ccccc3OC)ccc21 do in these assays?
CCT modulator: -56.9*; TCR act: 2.5%; A-T KAP1 phos: 2.5%; Nrf2 activator: -0.8%; Nrf2 inh: 2.6%; A549 tox: 0.1%

What do the screens show for `O=C(CCN1CCc2ccccc2CC1)c1ccc2c(c1)OCCO2`?
CCT modulator: -4.1; TCR act: 2.5%; A-T KAP1 phos: 2.6%; Nrf2 activator: inconclusive; Nrf2 inh: 18.4µM*

Results for O=C(Nc1ccc(Br)cc1)C1CCCN(S(=O)(=O)c2ccc(Br)s2)C1 (stereo not given) ?
Nrf2 activator: -0.8%; Nrf2 inh: 8.4%; A549 tox: 4.2%

Results for Cc1ccc(N2C(=O)/C(=C\c3ccc(C(C)C)cc3)N=C2SC2CCOC2=O)cc1 (stereo not given) ?
CCT modulator: -0.8; TCR act: 3.3%[46.1 µM]; A-T KAP1 phos: 0.9%; Nrf2 activator: 0.3%; Nrf2 inh: -4.8%; A549 tox: 0.5%

Results for O=C(NC1CCCCC1)c1ccc(S(=O)(=O)NCc2ccco2)cc1 ?
CCT modulator: -1.0; TCR act: 0.3%; A-T KAP1 phos: 0.4%; Nrf2 activator: 0.2%; Nrf2 inh: 10.0%; A549 tox: -3.9%

Results for CCc1ccc(/C=C2\SC(=S)N(CCCC(=O)NCCCN3CCOCC3)C2=O)cc1 ?
CCT modulator: 1.8; Nrf2 activator: -4.9%

Results for O=S1(=O)CCOCCN1Cc1ccc(Cl)cc1Cl ?
A-T KAP1 phos: -4.4%

What do the screens show for `CC(=NNC(=S)N1CC2CCC(CC2)C1)c1cccc(C)n1`?
CCT modulator: -0.2; TCR act: 7.2%; Nrf2 activator: 17.1%; Nrf2 inh: inconclusive; A549 tox: 9.2µM*

How did Cc1ccc(NC(CC(=O)c2ccccc2)C(=O)O)cc1Cl (stereo not given) do in these assays?
CCT modulator: -15.5; TCR act: 2.4%; A-T KAP1 phos: 3.3%; Nrf2 activator: 17.8µM*; Nrf2 inh: inconclusive; A549 tox: -0.3%

How did CC(C)Cn1c(N)c(C(=O)COC(=O)C2Cc3ccccc3CN2S(C)(=O)=O)c(=O)n(C)c1=O (stereo not given) do in these assays?
CCT modulator: -3.2; TCR act: 4.7%; A-T KAP1 phos: 1.4%; Nrf2 activator: 2.1%; Nrf2 inh: 20.6µM*; A549 tox: -10.3%

Results for COc1cc2ncnc(N(C)Cc3csc(C)n3)c2cc1-c1ccc2c(c1)OCO2 ?
Nrf2 inh: inconclusive; A549 tox: -0.5%

Results for Cc1ccccc1Cn1c(SCc2ccc(C(=O)NC(C)c3ccccc3)cc2)nc2ccncc21 (stereo not given) ?
Nrf2 activator: 4.0%; Nrf2 inh: -10.8%; A549 tox: 2.3%

Results for CCOC(=O)[C@@H]1[C@H]2COc3cc(OC)ccc3[C@@H]2N2C(=O)N(c3ccc(Cl)cc3)C(=O)[C@]12C ?
CCT modulator: 0.2; TCR act: -8.5%; Nrf2 activator: 3.7%; Nrf2 inh: -6.9%; A549 tox: -0.5%

Results for O=C1CCc2cc(S(=O)(=O)Nc3ccc(Cl)c(Cl)c3)c(F)cc2N1 ?
Nrf2 inh: 0.0%; A549 tox: 4.8%
